Most compounds without a hit are left out; they make up all but 7.5% or so of the library.
VACV Venus inh = vaccinia inhibition (Venus reporter); Vaccinia virus Venus reporter expression, fluorescence; Potency, µM (series often up to 36.5 µM), for the others: at the highest dose activity change, negative = inhibition, usual class: inhibitors; actives 0.46% (n = 330,000); AID 720580; calls by dose curve; tested in A549 cells; further: potency means the concentration at half of the fitted maximal effect; nearly all actives have a fitted effect of over 30% in size
Giardia FBPA inh = inhibitors of Giardia lamblia fructose-1,6-bisphosphate aldolase; purified Giardia FBPA; Potency, µM (titrated, usually from 59.6 µM), inactives show at the top dose activity, negative = inhibition, actives largely listed as inhibitors; actives 0.71% (n = 290,000); AID 2451; further: potency means the concentration at half of the fitted maximal effect; nearly all actives have a fitted effect of over 55% in size
Target sequence (A8B2U2 whole entry, looked up): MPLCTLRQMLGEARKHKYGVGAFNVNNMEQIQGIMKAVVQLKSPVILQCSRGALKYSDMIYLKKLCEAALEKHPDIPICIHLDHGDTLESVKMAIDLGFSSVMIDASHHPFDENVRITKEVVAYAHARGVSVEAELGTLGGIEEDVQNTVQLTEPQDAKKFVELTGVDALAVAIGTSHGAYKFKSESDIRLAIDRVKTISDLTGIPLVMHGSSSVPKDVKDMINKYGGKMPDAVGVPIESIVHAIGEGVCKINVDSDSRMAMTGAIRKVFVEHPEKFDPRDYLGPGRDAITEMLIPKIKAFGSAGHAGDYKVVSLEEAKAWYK
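40 nM FBPA preincubated 10 min at RT with compound (up to 57.5 uM final), then substrate plus GAPDH/TPI/NAD/arsenate coupling and diaphorase/resazurin added. Fluorescence read after 20 min at RT, 525/598 nm.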
FMDV inh = antivirals against foot and mouth disease virus; FMDV antiviral cell-based qHTS; Potency, µM (series often up to 57.9 µM), without a hit: at the top dose activity change, negative = inhibition, actives largely listed as inhibitors; actives 1.2% (n = 410,000); AID 1159524; calls by dose curve; tested in HEK293T cells; further: read-out not given here; potency means the concentration at half of the fitted maximal effect; nearly all actives have a fitted effect of over 45% in size
HCV inh = HCV inhibition | Huh7.5.1 HCVcc-Cre infection, luciferase reporter, 44 h | Potency, µM (series often up to 41.8 µM), for the others: at the top dose activity change, negative = inhibition, most hits filed as inhibitors | actives 3.4% (n = 340,000); further: potency means the concentration at half of the fitted maximal effect
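Reporter virus HCVcc-Cre (~0.5 moi) infects cells exposed to compound; seeding density 1,000 cells/well with 4 h settling beforehand. Luminescence, 15 sec read, taken 44 h post-infection following a 15 min RT substrate incubation.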
VACV mCherry inh = vaccinia inhibition (mCherry reporter); actives 0.63% (n = 310,000); Vaccinia virus mCherry reporter infection, fluorescence; Potency, µM (titrated, usually from 36.5 µM), without a hit: at the highest dose activity change, negative = inhibition, most hits filed as inhibitors; AID 720579; calls by dose curve; tested in A549 cells; further: potency means the concentration at half of the fitted maximal effect; nearly all actives have a fitted effect of over 35% in size
HCMV inh = human cytomegalovirus inhibition | HFF cells, HCMV-luciferase reporter, 72 h; active compounds read low | activity change, negative = inhibition, % at 57.5 µM | actives 4.5% (n = 410,000) | AID 1259415; in the data active means activity change below about -60%; inconclusive means no clear call, values can overlap the other calls; inactive means above about -39%
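Two-dose cell screen: HFF monolayers treated with compounds and infected with luciferase-expressing HCMV at 1 PFU/cell, 72 h at 37C, then lysed for luciferase measurement.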
Numbers without * were called inactive; i = inactive; ? = inconclusive; · = not tested or not shown; ! = a repeat was not active; [ ] = another dose, or the depositor's remark. Unless noted, the call rests on the fitted dose curve; in most records, active means well fitted curve in the direction sought with a large enough effect; inconclusive means small, poorly fitted or top-dose-only effect, or another doubt; inactive means no such curve, though single readings can be large; an effect the other way counts as inactive or inconclusive. On the % scale 0 is the no-effect control and ±100 the full control effect.

SMILES	VACV Venus inh	Giardia FBPA inh	FMDV inh	HCV inh	VACV mCherry inh	HCMV inh
COc1ccc(CN=C(N)N=C(N)N)cc1Cl	-25%	0%	-8%	?	-25%	?
O=C(Nc1c(Cl)cccc1Cl)Oc1cccc2cccnc12	?	·	-9%	·	?	-98*
O=C(NCCCc1nc2ccccc2n1CCCOc1ccccc1)C1CCCCC1	-12%	·	·	·	-13%	·
CCOC(=O)N1CCN(C(=O)CSc2nnc(-c3ccccc3OC)o2)CC1	-42%	3%	-3%	-9%	·	25
CCCCCc1cc(=O)oc2c(C(CCN(CC)CC)c3ccc(OC)cc3)c(OC)cc(OC)c12 (stereo not given)	?	-3%	-5%	?	-15%	-81*
Cc1ccc(NC(=O)C2CCN(S(=O)(=O)c3ccc4c(c3)NC(=O)C(C)S4)CC2)c(C)c1 (stereo not given)	-19%	·	-19%	?	i	0
COc1ccc(CCNC2CC(=O)N(CCc3ccccc3)C2=O)cc1 (stereo not given)	-4%	4%	·	-2%	-27%	0
Cc1cccc(C(=O)OC2CCOC2=O)c1O (stereo not given)	0%	-7%	-13%	55%	?	-23
COc1cccc(-c2nc3c(c(SCC(=O)N4CCOCC4)n2)Cc2c(CO)cnc(C)c2O3)c1	2%[7.34 µM]	·	-8%	11µM*	-14%[7.34 µM]	·
O=C(Nc1ccc2nn(-c3ccccc3)nc2c1)c1ccc(-c2cccc(Cl)c2)o1	?	·	-11%	·	-27%	-75*
O=C(Nc1ccc(-c2nc3cc(NC(=O)c4cccs4)ccc3o2)cc1)c1cccs1	·	8%	4%	11µM*	·	-70*
CN(C)S(=O)(=O)N1CCC(Oc2ccc(C(=O)NC3CCOC(C)(C)C3)cc2)CC1 (stereo not given)	·	·	-11%	1%	·	-23
Cc1ccc(-n2nc3c(=O)n(CC(=O)NCc4ccccc4)nc(C)c3c2C)cc1	·	-5%	0%	?	·	-29
O=C(c1ccc(F)c(S(=O)(=O)N2CCOCC2)c1)N1CCN(c2ncccn2)CC1	·	·	-8%	2%	·	18
Cc1ccccc1-c1cc(C(=O)Nc2sc(C)c(C)c2C(N)=O)c2ccccc2n1	-33%	-15%	?	4.5µM*	·	-23
Cc1ccc(Nc2cc(C)c(C#N)c3nc4ccccc4n23)cc1Cl	-9%	·	0%	·	-25%	10
COC1=C(N)C(=O)c2nc(-c3nc(C(=O)O)c(C)c(-c4ccc(OC)c(OC)c4O)c3N)ccc2C1=O	0.63µM*	?	4µM*	0.32µM*	0.71µM*	·
C[C@@]12CCCO[C@@]13C=CC(=O)C=C3CCC2	·	·	·	·	·	17
COc1cc(CNc2ncnc3c2[nH]c2ccc(C)cc23)cc(OC)c1	·	2%	?	?	·	-65*
O=C(O)CCc1ccc(S(=O)(=O)Nc2ccc(OCc3ccccc3)cc2)cc1	-8%	7%	7%	?	?	10
COc1ccc(-c2nc(CSCC(=O)NCCc3ccc(C)cc3)c(C)o2)cc1OC	-16%	·	-26%	·	-10%	-9
CC(C)C[C@@H](CN1CCC[C@@H]1CN1C(=O)C(=O)NC[C@@H]1Cc1ccccc1)N1C[C@H](Cc2ccc(O)cc2)N(CC2CCCCC2)C(=O)C1=O	-16%	·	-10%	-14%	-3%	?
Cc1cc(N)n2ncc(-c3ccc(F)cc3)c2n1	-27%	-4%	47%	10µM*	?	122
COc1ccc(CN(CCCN)c2ccc(Br)cn2)cc1	-20%	·	·	·	-24%	·
O=C(N[C@@H]1c2ccccc2C2(CCN(C(=O)c3cc4ccccc4oc3=O)CC2)[C@H]1O)c1cccnc1	-8%	·	-4%	·	-1%	·
SMILES	VACV Venus inh	Giardia FBPA inh	FMDV inh	HCV inh	VACV mCherry inh	HCMV inh
CCOC(=O)C1(CCOC)CCN(Cc2cccc(OCc3ccccc3)c2)CC1	·	4%	?	?	·	?
O=S(=O)(N[C@H]1C[C@@H](NS(=O)(=O)OCC(Cl)(Cl)Cl)C2CCCCC21)OCC(Cl)(Cl)Cl (stereo not given in full)	10µM*	-8%	?	0%	?	-31
COc1ccc2c(c1)[C@@H](NC(C)=O)[C@H](C)[C@@H](c1ccccc1)N2C(=O)Nc1ccc(C(F)(F)F)cc1	·	·	·	·	·	-27
Cc1ccccc1NC(=S)N1CCN(c2ccccc2)CC1	-11%	5%	-3%	13%	-6%	34
Cc1ccc2c(c1)c1nc3ccccc3nc1n2C	·	0%	36%	11µM*	·	241
COc1ccc(-c2ccc(C(=O)NCc3ccncc3)c3occc23)c(C)c1	-17%	·	-19%	·	-25%	-91*
COc1cccc(NC(=O)CSc2nc3c(sc4ccccc43)c(=O)n2CCCN2CCCC2)c1	·	-14%	-16%	?	·	-102*
COc1ccccc1C1c2ccc3ccccc3c2Oc2ncn(CCCO)c(=N)c21 (stereo not given)	-26%	1%	-17%	?	?	·
CC(C)(C)c1cnnn1-c1cccc([N+](=O)[O-])c1	-11%	-2%	-5%	9%	-14%	-66*
CCN(CC)S(=O)(=O)c1cccc(-c2nnc(SC(C)C(=O)NCCC3=CCCCC3)o2)c1 (stereo not given)	·	-4%	?	11µM*!	·	?
CCCc1cc(=O)[nH]c(Nc2ccc(C)c(O)c2)n1	-4%	·	0%	·	-11%	2
CCc1ccc2oc(-c3ccc(NC(=O)c4cccc(Cl)c4Cl)cc3)nc2c1	-15%	·	13µM*	·	i	-70*
O=C(COc1ccccc1)Nc1c(C(=O)N2CCC(N3CCCCC3)CC2)oc2ccccc12	·	·	47%	-26%	·	-70*
COc1ccc2c(c1)c1c(c(=O)n(-c3ccc(OC)c(OC)c3)c(=O)n1Cc1ccccc1C)n2C	-7%	·	-9%	·	-19%	20
COc1ccc(-c2cc(C(=O)Nc3c(C)nn(Cc4ccccc4)c3C)no2)cc1	·	3%	-15%	?	·	-21
COc1c(Cl)cc(C(=O)Nc2cccnc2)cc1Cl	-3%	·	-8%	·	3%	51
O=C1OC(c2ccccc2)=C/C1=C/N1CCOCC1	-2%	-17%	·	-13%	i	36
Oc1[nH]c(N=C2N=c3ccccc3=N2)c2ccccc12	-23%	-11%	10%	-26%	-20%	-97*
Cc1ccc(C)c(Sc2ccc(NC(=O)CCl)cc2)c1	·	0%	20µM*	?	·	8
CC1Sc2ccc(S(=O)(=O)CCC(=O)N3CCN(c4cccc(Cl)c4)CC3)cc2NC1=O (stereo not given)	0%[7.34 µM]	·	25µM*	?	-1%[7.34 µM]	-63*
COc1ccc(C(=O)C=Cc2ccc3c(c2)OCO3)cc1OC	-18%	·	7%	·	-3%	6
